High-throughput results as filed in PubChem.
SMARCA2 activ: increases SMARCA2 function in MMTV reporter cells; MG213 cells, MMTV-luciferase reporter, dexamethasone, overnight; 370,000 tested, 1% active; activation, % at 9.1 µM; AID 652017; in the data active = activation above about 7.8%;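 also: 0% = vehicle wells and 100% = reference activator wells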
hgDAF-12 ag: activates the H. glycines DAF-12 receptor ligand-binding domain. HEK293 GAL4-hgDAF12 UAS-luciferase reporter, agonist luminescence; normalized to butyrate control. activation, % at 6.8 µM. 370,000 tested, 1.8% active. AID 687014;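 active = activation above a cutoff set at the mean of all screened compounds plus 3 SD, cut at about 10% in these data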;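 also: 0% = DMSO wells and 100% = sodium butyrate wells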
ssDAF-12 act: activators of S. stercoralis DAF-12 nuclear receptor; HEK293 ssDAF-12/GRIP1 lit1-tk-luc reporter, luminescence; % of 3 µM dafachronic acid response; 370,000 tested, 1% active; AID 652126; activation, % at 6.8 µM;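 active = activation above the mean over all tested compounds plus 3 SD, cut at about 0.9% in these data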;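 also: 0% = DMSO-only wells and 100% = 3 µM delta7-dafachronic acid wells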
DAX1 inh-1: inhibits human nuclear receptor DAX1; P51843; HEK293 Gal4-DAX1 luciferase reporter, luminescence; inhibition, % at 6.75 µM; 340,000 tested, 0.99% active; AID 504766;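 active = inhibition above the mean over all tested compounds plus 3 SD, cut at about 4.2% in these data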;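 also: 0% = DAX1-transfected cells with DMSO and 100% = empty-vector control cells with DMSO; inhibition shows as a rise in luminescence from relieved DAX1 repression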
Target sequence (P51843 207-470 limits assumed): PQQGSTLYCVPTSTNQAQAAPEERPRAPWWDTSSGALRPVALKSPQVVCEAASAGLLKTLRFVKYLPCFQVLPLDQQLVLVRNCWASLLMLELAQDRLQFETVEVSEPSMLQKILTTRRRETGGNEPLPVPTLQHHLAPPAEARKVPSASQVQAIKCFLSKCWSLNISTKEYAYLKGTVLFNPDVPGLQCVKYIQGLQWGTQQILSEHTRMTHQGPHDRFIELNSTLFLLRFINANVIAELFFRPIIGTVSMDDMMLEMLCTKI
hcDAF12 agonist: H. contortus DAF-12 activation, primary screen; HEK293 hcDAF-12 lit1-tk-luc reporter, luminescence; 0% DMSO, 100% Δ7-dafachronic acid; activation, % at 6.8 µM; 370,000 tested, 1.4% active;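 active = activation above the mean of all tested compounds plus 3 SD, cut at about 5.5% in these data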;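 also: 100% = response to 3 µM Δ7-dafachronic acid high control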
DAX1 inh-2: inhibitors of DAX1 repression of SF-1 activated StAR promoter; HEK293T StAR-luciferase reporter, SF-1/DAX-1 repression relief; inhibition, % at 6.8 µM; 370,000 tested, 1.1% active; AID 652010;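 active = inhibition above the mean over all tested compounds plus 3 SD, cut at about 3.6% in these data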;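 also: 0% = DAX-1 cells with DMSO and 100% = cells lacking DAX-1 with DMSO; higher inhibition means more luminescence from relief of DAX-1 repression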
* marks the source's active call; other numbers are inactive results. The list is not random: actives were taken first. Their share in the collection is about 4.8%.

How did C=CC[C@]12C[C@@]3(O[C@H](C4CCCCC4)N=C3C[C@H](c3ccc(OC)cc3)[C@H]1C)N(Cc1ccncc1)C2=O do in these assays?
SMARCA2 activ: 0; hgDAF-12 ag: -1; ssDAF-12 act: -2; hcDAF12 agonist: -1; DAX1 inh-2: -1

What do the screens show for `O=C1C(Cl)=C(NCCCN2CCOCC2)C(=O)N1CCc1ccccc1`?
SMARCA2 activ: -4; hgDAF-12 ag: 0; ssDAF-12 act: -1; DAX1 inh-1: 0; hcDAF12 agonist: 0; DAX1 inh-2: 0

Results for O=C(Nc1ccccc1F)Nc1cccc2ccc(O)cc12 ?
SMARCA2 activ: 1; hgDAF-12 ag: 0; ssDAF-12 act: 0; DAX1 inh-1: 0; hcDAF12 agonist: 6.2*; DAX1 inh-2: 0

How did CCC[C@H](/C=C/C(=O)OC(C)(C)C)Sc1ccc(N)cc1 do in these assays?
SMARCA2 activ: -2; hgDAF-12 ag: 1; ssDAF-12 act: -2; hcDAF12 agonist: 0; DAX1 inh-2: -1

Results for COC(=O)Cc1c(OC)ccn(CCc2c[nH]c3ccccc23)c1=O ?
SMARCA2 activ: 6; hgDAF-12 ag: 10; ssDAF-12 act: 0; DAX1 inh-1: 1; hcDAF12 agonist: 5; DAX1 inh-2: 4.0*

How did CCC(=O)Oc1ccc(C(=O)Nc2cccc(C(=O)NCC(C)C)c2)cc1 do in these assays?
SMARCA2 activ: -4; hgDAF-12 ag: 0; ssDAF-12 act: -1; DAX1 inh-1: 4.7*; hcDAF12 agonist: -1; DAX1 inh-2: 0

Results for Cc1ccc(CC(=O)Nc2cccc(C)n2)cc1 ?
SMARCA2 activ: 2; hgDAF-12 ag: 5; ssDAF-12 act: 1.9*; DAX1 inh-1: 2; hcDAF12 agonist: 3; DAX1 inh-2: 2

What do the screens show for `O=C(C1CCCN1S(=O)(=O)c1cccs1)N1CCc2ccccc2C1` (configuration not stated)?
SMARCA2 activ: -3; hgDAF-12 ag: 3; ssDAF-12 act: -1; hcDAF12 agonist: -2; DAX1 inh-2: -1

What do the screens show for `Brc1ccc2nc(-c3ccco3)c(Cc3ccsc3)n2c1`?
SMARCA2 activ: 6; hgDAF-12 ag: 1; ssDAF-12 act: 1.0*; hcDAF12 agonist: 2; DAX1 inh-2: -1

What do the screens show for `O=C(NCc1ccco1)C1CCCN(S(=O)(=O)c2ccc(F)cc2)C1` (configuration not stated)?
SMARCA2 activ: 7; hgDAF-12 ag: -1; ssDAF-12 act: -1; hcDAF12 agonist: -2; DAX1 inh-2: 0

What do the screens show for `Cc1nn(-c2cccc(Cl)c2)c2nc(-c3ccco3)cc(C(=O)O)c12`?
SMARCA2 activ: 1; hgDAF-12 ag: -1; ssDAF-12 act: -1; DAX1 inh-1: -1; hcDAF12 agonist: 0; DAX1 inh-2: 1

How did O=S(=O)(NCc1ccc(Cl)cc1)c1ccc(Br)cc1C1CC[C@@H](O)C1 (some centres not stated) do in these assays?
SMARCA2 activ: -4; hgDAF-12 ag: -1; ssDAF-12 act: -1; hcDAF12 agonist: 1; DAX1 inh-2: 0

Results for CCc1nc(SCC(=O)Nc2cc(C)on2)c2c(C)c(C)sc2n1 ?
SMARCA2 activ: 2; hgDAF-12 ag: -1; ssDAF-12 act: 0; DAX1 inh-1: 5.7*; hcDAF12 agonist: -2; DAX1 inh-2: 0

What do the screens show for `CCOC(=O)c1ccc2ncc(-c3ccccc3)nc2c1`?
SMARCA2 activ: 7; hgDAF-12 ag: 4; ssDAF-12 act: -1; DAX1 inh-1: 2; hcDAF12 agonist: 0; DAX1 inh-2: 4.3*

How did S=C(NN=Cc1ccccn1)N(Cc1ccccn1)Cc1ccccn1 do in these assays?
SMARCA2 activ: 0; hgDAF-12 ag: 5; ssDAF-12 act: 1.0*; DAX1 inh-1: -4; hcDAF12 agonist: 3; DAX1 inh-2: 1

How did CN1CCS/C1=C\C=C1/SC(=S)N(CC(=O)O)C1=O do in these assays?
SMARCA2 activ: -4; hgDAF-12 ag: -2; ssDAF-12 act: 0; DAX1 inh-1: 0; hcDAF12 agonist: 0; DAX1 inh-2: 0

Results for Cc1ccc(-c2nnc(SCC(=O)Nc3ccc(OCc4ccccc4)cc3)n2-c2ccc(Cl)cc2)cc1 ?
SMARCA2 activ: -1; hgDAF-12 ag: 0; ssDAF-12 act: -1; hcDAF12 agonist: 1; DAX1 inh-2: -1

Results for Cc1ccc2nc(NCc3ccccc3)[nH]c2c1 ?
SMARCA2 activ: 3; hgDAF-12 ag: 11*; ssDAF-12 act: 0; DAX1 inh-1: 1; hcDAF12 agonist: 4; DAX1 inh-2: 0

How did CCCn1c(=N)n(CC(=O)c2cccs2)c2ccccc21 do in these assays?
SMARCA2 activ: 1; hgDAF-12 ag: -3; ssDAF-12 act: -1; DAX1 inh-1: -1; hcDAF12 agonist: -4; DAX1 inh-2: 0
